# Source: PubChem BioAssay (NCI)
# This is part of a sample that, as a whole, favours compounds with a hit. Of some 83,000 tested, about 20% had one in any assay.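 Cells were grown in 96-well plates and exposed to the test compound at a single concentration for 48 hours; results are reported as percent growth, with values below 10 considered active.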 Values without a mark were called inactive. Activity calls are given as the source filed them.
# How the values were obtained:
# Experiment in all cases: NCI-60 one-dose screen, 48 h (100 = growth as untreated, 0 = no growth, -100 = all killed)
# Conditions in all cases: 10 µM unless noted
# SR leukemia = system: SR leukemia
# RPMI-8226 leukemia = system: RPMI-8226 leukemia
# OVCAR-8 ovarian = system: OVCAR-8 ovarian
# OVCAR-5 ovarian = system: OVCAR-5 ovarian
# OVCAR-4 ovarian = system: OVCAR-4 ovarian
# SK-OV-3 ovarian = system: SK-OV-3 ovarian
# IGROV1 ovarian = system: IGROV1 ovarian
# OVCAR-3 ovarian = system: OVCAR-3 ovarian
# HS 578T breast = system: HS 578T breast
# NCI/ADR-RES ovarian = system: NCI/ADR-RES ovarian
# T-47D breast = system: T-47D breast
# BT-549 breast = system: BT-549 breast
# MDA-MB-435 melanoma = system: MDA-MB-435 melanoma
# SW-620 colon = system: SW-620 colon
# MCF7 breast = system: MCF7 breast
# HCT-116 colon = system: HCT-116 colon
# HCC-2998 colon = system: HCC-2998 colon
# KM12 colon = system: KM12 colon
Structure (SMILES),growth (SR leukemia),growth (RPMI-8226 leukemia),growth (OVCAR-8 ovarian),growth (OVCAR-5 ovarian),growth (OVCAR-4 ovarian),growth (SK-OV-3 ovarian),growth (IGROV1 ovarian),growth (OVCAR-3 ovarian),growth (HS 578T breast),growth (NCI/ADR-RES ovarian),growth (T-47D breast),growth (BT-549 breast),growth (MDA-MB-435 melanoma),growth (SW-620 colon),growth (MCF7 breast),growth (HCT-116 colon),growth (HCC-2998 colon),growth (KM12 colon)
COc1cc2c(cc1OC)C(CC1(O)CCCCC1)N(S(=O)(=O)c1ccc(C)cc1)CC2 (centres undefined),-10.4% [100 µM] (active),16.7% [100 µM],26.8% [100 µM],76.2% [100 µM],25.4% [100 µM],80% [100 µM],53.6% [100 µM],-15.5% [100 µM] (active),57.3% [100 µM],34.5% [100 µM],29.7% [100 µM],-1.8% [100 µM] (active),-23.1% [100 µM] (active),15.6% [100 µM],25.7% [100 µM],9.09% [100 µM] (active),39% [100 µM],4.08% [100 µM] (active)
COc1ccccc1NC(=O)c1sc2nc3c(cc2c1N)C(=O)CCC3,64%,84.3%,90.6%,76.1%,91.4%,39%,82.9%,87%,65.6%,58.6%,87.3%,63.1%,-31.9% (active),60.2%,59%,75.5%,75.5%,53.4%
CC(=O)N1N=C(c2ccc(Nc3ccnc4cc(Cl)ccc34)cc2)CC1c1ccc(Cl)cc1 (centres undefined),2.79% (active),22.3%,66.9%,87.9%,45.2%,68.1%,51.1%,29.2%,41%,22.9%,25.5%,54.7%,6.15% (active),63.1%,25.6%,55.6%,44.4%,36.5%
COC(=O)[C@H](CCCCNC(=O)OCc1ccccc1)NC(=O)[C@@H](NC(=O)Nc1cc(C(F)(F)F)cc(C(F)(F)F)c1)C(C)C,-23.3% [100 µM] (active),-20.6% [100 µM] (active),-22.1% [100 µM] (active),41.6% [100 µM],-68.8% [100 µM] (active),-23.4% [100 µM] (active),-61% [100 µM] (active),-92.5% [100 µM] (active),-1.7% [100 µM] (active),60.4% [100 µM],-57.6% [100 µM] (active),47.1% [100 µM],-86% [100 µM] (active),-14.6% [100 µM] (active),-18.2% [100 µM] (active),-86.6% [100 µM] (active),-43.4% [100 µM] (active),7.99% [100 µM] (active)
CC(C)OP(=O)(OC(C)C)c1ncc(-c2ccc(C(F)(F)F)cc2)c(NC2CCCCCC2)n1,-30.3% [33.3 µM] (active),-40.7% [33.3 µM] (active),0.0612% [33.3 µM] (active),-89.1% [33.3 µM] (active),2.6% [33.3 µM] (active),8.69% [33.3 µM] (active),-11.2% [33.3 µM] (active),-96.8% [33.3 µM] (active),-30.1% [33.3 µM] (active),3.22% [33.3 µM] (active),-13.8% [33.3 µM] (active),-95% [33.3 µM] (active),-75.2% [33.3 µM] (active),-52.7% [33.3 µM] (active),0.217% [33.3 µM] (active),-93.4% [33.3 µM] (active),-87.6% [33.3 µM] (active),-95.8% [33.3 µM] (active)
O=C(N/N=C/c1ccc(Cl)cc1Cl)c1ccccc1Nc1cccc(C(F)(F)F)c1,56.3%,58.4%,71.6%,85.6%,65.6%,97.4%,43.8%,53.3%,49.3%,73.4%,83.4%,-57.4% (active),70.7%,84.4%,280%,60.7%,88.2%,79%
CC(=O)c1ccccc1NC(=O)C(C)(c1ccccc1)c1ccccc1,65.9%,57.3%,90.2%,91.3%,97.9%,103%,101%,103%,34.3%,63.8%,67.7%,75.7%,98.6%,93.4%,102%,42.1%,108%,85%
O=C(O)CCC(=O)OC[C@@H](NC(=O)C(Cl)Cl)[C@H](O)c1ccc([N+](=O)[O-])cc1,95.9%,89.5%,94.4%,93.5%,102%,107%,97.2%,121%,111%,101%,95%,89.6%,101%,108%,97.2%,92.3%,100%,103%
